Laboratory results: PubChem BioAssay
Calls of active or inactive are those of the source.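 How the source made its calls, unless noted: active means a full or partial loss of lipid-probe fluorescence in the fish gall bladder, intestine or both, judged by eye; inactive means no fluorescence loss, or compound toxic to the fish.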

Experiments:
[1] = inhibitors of E-selectin induction by TNFa, primary screen, imaging, HUVEC, immunofluorescence, MLSMR starter and 10KST1 sets (AID 487;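 active means visually confirmed hit in the image check and inhibition above 20%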;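 on inhibition: signal is fraction of cell area covered by stained E-selectin grains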;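 on nuclei count: 100% = median nuclei count of all wells on the same plate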); settings: HUVEC TNFalpha-induced E-selectin immunofluorescence imaging, at 2 µM; inhibition: stronger effect = higher value; nuclei count: measured here: cell number, toxicity
[2] = DUSP6 inhibitors restoring Erk phosphorylation by chemical complementation, primary imaging in DUSP6-transfected HeLa (AID 609;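 active means compounds giving at least 50% inhibition in the cell-based MKP-3 phosphatase rescue imaging test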;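 on inhibition: phospho-Erk level distribution per well compared with pooled transfected vehicle control wells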); settings: HeLa MKP-3 transfected, phospho-Erk imaging KS statistic, at 10 µM, cells stimulated with TPA for 15 min
[3] = biological target: Dual specificity protein phosphatase 6 (Homo sapiens) (UniProt Q16828); assay: as above; settings: HeLa MKP-3 transfected, phospho-Erk imaging KS statistic; at 10 µM; stronger effect = higher value; cells stimulated with TPA for 15 min
[4] = biological target: Voltage-gated potassium channel subunit beta-2 (Rattus norvegicus) (UniProt P62483); assay: KvBeta enzyme negative modulators, primary screen, biochemical, NADPH fluorescence (AID 622;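 active means fluorescence slope higher than the sample average by over 3 SD, cut at about -0.22 in these data, passing the limit was not always enough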;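 further: slope of raw intensity against log time taken from 70 to 1610 s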); settings: recombinant KvBeta, 4-cyanobenzaldehyde reduction, at 10 µM, stronger effect = higher value
[5] = biological target: Voltage-gated potassium channel subunit beta-2 (Rattus norvegicus) (UniProt P62483); assay: KvBeta positive modulators, primary screen, biochemical, NADPH fluorescence (AID 623;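 active means NADPH fluorescence slope more negative than the mean of all samples by about 3 SD, 99.7% confidence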;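 further: fluorescence intensity change per second fitted from 20 to 320 s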); settings: Recombinant KvBeta, NADPH fluorescence decrease slope, 10 min; at 10 µM; stronger effect = lower value
[6] = biological target: Muscarinic acetylcholine receptor M4 (Homo sapiens) (UniProt P08173); assay: compounds altering M4/GIRK thallium flux, either direction, primary screen, M4 allosteric agonist project, cell-based, HEK293 M4/GIRK, BTC-AM (AID 625;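 active means fluorescence slope after compound addition differing from the mean of all tested samples at 99.7% confidence, mostly higher but some lower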;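 further: thallium influx through GIRK channels coupled to M4 in HEK293 cells with BTC-AM dye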); settings: at 10 µM, actives lie on both sides
[7] = inhibitors of larval lipid processing in zebrafish, primary screen, whole organism, PED6 fluorescence, gall bladder and intestine (AID 686); settings: Zebrafish larvae PED6 lipid processing, fluorescence scoring; screened at 20 µM (by protocol);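 further: larvae 5 to 7 days old with five fish per well; signal comes from phospholipase A2 cleavage of quenched PED6 carried via bile; overnight exposure to compound and PED6 before scoring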
[8] = inhibitors of Chlamydomonas gravitaxis, primary screen, whole organism, Chlamydomonas reinhardtii, WT vs cilia-less mutant, absorbance, 96-well (AID 463189;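 active means inhibition at or above 50% relative to wild type and mutant plate controls; inactive means inhibition below 50%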;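 further: 0% = wild type cc124 cells in DMSO and 100% = ciliumless bld1 mutant cells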); settings: OD600 absorbance, 2 days, at 10 µM, stronger effect = higher value
[9] = measured here: cell density z-score
[10] = measured here: nuclear c-Myc green intensity z-score
[11] = measured here: nuclear pErk red intensity z-score, stronger effect = higher value

Sequence of Voltage-gated potassium channel subunit beta-2 (Rattus norvegicus) (P62483 whole entry, looked up): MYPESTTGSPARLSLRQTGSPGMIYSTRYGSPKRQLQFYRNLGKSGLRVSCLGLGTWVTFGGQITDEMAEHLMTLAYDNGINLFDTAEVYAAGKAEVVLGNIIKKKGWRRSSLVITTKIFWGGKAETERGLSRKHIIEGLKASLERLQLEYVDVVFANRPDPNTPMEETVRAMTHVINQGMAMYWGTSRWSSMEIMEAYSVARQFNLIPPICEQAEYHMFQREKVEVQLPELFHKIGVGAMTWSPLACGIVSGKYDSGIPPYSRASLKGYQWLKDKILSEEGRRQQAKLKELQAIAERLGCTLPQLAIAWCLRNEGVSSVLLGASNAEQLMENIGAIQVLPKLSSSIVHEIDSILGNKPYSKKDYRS
Sequence of Dual specificity protein phosphatase 6 (Homo sapiens) (Q16828 whole entry, looked up): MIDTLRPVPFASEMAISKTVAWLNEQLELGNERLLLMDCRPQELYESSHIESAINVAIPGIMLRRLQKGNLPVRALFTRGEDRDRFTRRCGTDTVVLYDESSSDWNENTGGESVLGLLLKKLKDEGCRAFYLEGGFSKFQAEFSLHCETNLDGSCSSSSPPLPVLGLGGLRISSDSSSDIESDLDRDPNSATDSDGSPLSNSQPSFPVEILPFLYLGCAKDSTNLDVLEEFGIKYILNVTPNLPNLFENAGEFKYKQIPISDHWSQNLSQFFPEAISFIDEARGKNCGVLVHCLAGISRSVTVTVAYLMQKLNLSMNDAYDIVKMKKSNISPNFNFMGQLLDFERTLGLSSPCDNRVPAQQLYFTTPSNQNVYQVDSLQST
Sequence of Muscarinic acetylcholine receptor M4 (Homo sapiens) (P08173 whole entry, looked up): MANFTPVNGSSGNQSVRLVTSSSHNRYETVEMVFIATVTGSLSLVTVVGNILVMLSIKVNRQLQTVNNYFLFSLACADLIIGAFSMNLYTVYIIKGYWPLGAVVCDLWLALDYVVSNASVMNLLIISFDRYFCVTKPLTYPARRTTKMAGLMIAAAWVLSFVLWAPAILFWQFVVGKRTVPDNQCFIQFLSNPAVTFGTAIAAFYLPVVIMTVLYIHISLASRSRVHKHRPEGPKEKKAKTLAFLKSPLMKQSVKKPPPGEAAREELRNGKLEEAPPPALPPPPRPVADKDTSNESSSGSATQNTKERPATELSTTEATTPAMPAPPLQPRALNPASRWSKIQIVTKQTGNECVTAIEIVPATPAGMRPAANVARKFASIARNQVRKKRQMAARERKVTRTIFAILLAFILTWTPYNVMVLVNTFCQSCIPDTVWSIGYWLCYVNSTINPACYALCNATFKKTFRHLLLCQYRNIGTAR

SMILES	inhibition [1]	nuclei count [1] [%]	z-score [2, 9]	z-score [2, 10]	z-score [2, 11]	inhibition [3]	fluorescence slope [4]	NADPH fluorescence slope [5]	fluorescence slope [6]	outcome [7]	inhibition [8]
CC(C)(C#N)C(C)(C)c1nn[nH]n1	-15.5% (inactive)	72.6	1.29	-0.296	-0.013	13.2% (inactive)	-0.468 (inactive)	-2.9e-05 (inactive)	0.00499 (inactive)	inactive	20% (inactive)
CN(CCOC(=O)c1cccc(Br)c1)C(C)(C)C	-47% (inactive)	134	-0.456	0.868	2.16	7.48% (inactive)	-0.405 (inactive)	-4e-05 (inactive)	0.00522 (inactive)	inactive	30.2% (inactive)
c1ccc2c(c1)nc(CN1CCOCC1)n1c3ccccc3nc21	-88% (inactive)	174	-0.838	-0.224	1.09	-3.98% (inactive)	-0.309 (inactive)	-2.8e-05 (inactive)	0.00659 (inactive)	inactive	-4.79% (inactive)
COc1ccc(-n2c(C)c(C(C)=O)c3cc(O)ccc32)cc1	4.2% (inactive)	135	-0.551	-0.198	0.861	9.39% (inactive)	-0.4 (inactive)	-4.1e-05 (inactive)	0.00708 (inactive)	inactive	30.2% (inactive)
CCCCOc1ccccc1P(=O)(O)CP(=O)(c1ccccc1)c1ccccc1	-205% (inactive)	192	-0.204	-0.49	0.473	-5.89% (inactive)	-0.436 (inactive)	-3e-05 (inactive)	0.00473 (inactive)	inactive	2.4% (inactive)
COc1cccc(N2CCN(c3ncnc4c3[nH]c3ccccc34)CC2C)c1 (stereo not given)	72.8% (inactive)	102	-0.905	-0.691	2.95	-7.93% (inactive)	-0.41 (inactive)	-8e-06 (inactive)	0.00483 (inactive)	inactive	57% (active)
CCCCCOc1ccc(Cl)cc1CN1CCOCC1	-77.3% (inactive)	110	-0.264	0.0743	-0.781	11.3% (inactive)	-0.434 (inactive)	-2.1e-05 (inactive)	0.00599 (inactive)	inactive	126% (active)
Clc1ccc2nc(N3CCNCC3)nc(-c3ccccc3)c2c1	14.5% (inactive)	144	0.81	-0.0975	1.71	7.48% (inactive)	-0.23 (inactive)	-6.4e-06 (inactive)	0.00627 (inactive)	inactive	151% (active)
CN1CC(=O)Nc2ccc(F)cc2C1=O	-12.8% (inactive)	108	-0.408	1.54	-1.19	7.48% (inactive)	-0.414 (inactive)	-5.5e-06 (inactive)	0.0056 (inactive)	inactive	-6.78% (inactive)
O=C(CCN1CCc2ccccc2CC1)c1ccc2c(c1)OCCO2	-194% (inactive)	154	1.21	0.758	0.122	9.39% (inactive)	-0.406 (inactive)	-5.2e-05 (inactive)	0.00461 (inactive)	inactive	40.1% (inactive)
CCC(=O)Oc1oc(-c2ccccc2)nc1C=Nc1ccccc1OC	-41.7% (inactive)	161	0.687	0.248	1.48	9.39% (inactive)	-0.381 (inactive)	-4.4e-05 (inactive)	0.00681 (inactive)	inactive	10.5% (inactive)
Oc1oc(-c2ccccc2)nc1C=NCc1ccncc1	5.8% (inactive)	104	0.0106	-0.425	0.0699	13.2% (inactive)	-0.353 (inactive)	7.6e-07 (inactive)	0.00715 (inactive)	inactive	-10.3% (inactive)
Cc1ccc(N2CN=c3s/c(=C\c4cccnc4)c(=O)n3C2)cc1	-18.9% (inactive)	87.4	-0.873	0.442	0.633	1.75% (inactive)	-0.483 (inactive)	-4.2e-05 (inactive)	0.00552 (inactive)	inactive	36.5% (inactive)
Cc1cccc(OCC(=O)NCC(=O)n2nc(C)cc2C)c1	-106% (inactive)	146	-0.336	0.0922	0.78	-7.79% (inactive)	-0.413 (inactive)	-9.5e-06 (inactive)	0.00436 (inactive)	inactive	16.2% (inactive)
CCCOc1ccc(Cl)cc1CN1CCOCC1	-21.7% (inactive)	67.6	0.154	-1.58	-0.239	20.8% (inactive)	-0.499 (inactive)	-3e-05 (inactive)	0.0115 (inactive)	inactive	32.2% (inactive)
